Measured values as given in PubChem BioAssay (Tox21).
Several values for one entry are separate records, joined by “and”; a condition that tells them apart may be missing. Equal entries are not always repeated. Results filed as inconclusive are left out. Where a call stands in place of a potency, no number is given. Where a structure was tested more than once in an assay, its records may differ in their call. Activity calls are given as the source filed them. The call rests on the fitted dose curve; in most records, active means well fitted cell-killing curve with a large enough effect in the repeat runs; inconclusive means weak or mixed curves, or effect the other way; inactive means flat fitted curve, though single readings scatter.

Test: qHTS assay to identify small molecule agonists of the sonic hedgehog signaling (Shh) pathway - cell viability counter screen (AID 1259366); further: nearly all actives have a fitted effect of over 50% in size
Settings: NIH/3T3 Gli1-Luc viability, CellTiter-Fluor, 24 h; series mostly up to 92.4 µM
Excerpt: National Center for Advancing Translational Sciences [NCATS]
NIH Chemical Genomics Center [NCGC]
U.S. Environmental Protection Agency [EPA]
National Institutes of Environmental Health Sciences [NIEHS]
National Toxicology Program [NTP]
U.S. Food and Drug Administration [FDA]
The sonic hedgehog (Shh) pathway is essential for normal embryonic development. Dysregulation of the Shh pathway can cause severe developmental defects in organs. Therefore chemicals that interfere with the pathway are potential developmental toxicants. A cell line designated 3T3Gli1-Luc (DMB/OARSA/CFSAN/FDA, Laurel, MD), a NIH/3T3 derived clone containing stably integrated Gli1-Luc reporter is used to detect chemical interference of the Shh pathway, by changes in the expression of the firefly Luc gene under the control of the Gli1 transcriptional response element. This cell line was used to screen Tox21 libraries for identifying and prioritizing the potential developmental toxicants that interfere Shh pathway. The cytotoxicity of the compounds was tested in parallel by measuring the cell viability using CellTiter-Fluor assay system (Promega, Madison, WI) in the same wells.
Tox21 Assay Protocol Summary:
3T3 Gli1-Luc cells were dispensed at 2,000 per well in 5uL of culture medium into white solid bottom 1536-well plates (Greiner Bio-One, Monroe, NC) using a Multidrop Combi (Thermo Scientific, Waltham, MA) dispenser. The assay plates were incubated at 37 C and 5% CO2 for 4hr, and then 23nL of compounds dissolved in DMSO and positive control were transferred using a Pintool station (Wako, San Diego, CA). The assay plates were incubated at 37C and 5% CO2 for 24hr. For viability read, after 23hr of compound treatment, 1uL of CellTiter-Fluor reagent (Promega Corporation, Madison, WI) was added to each well of the assay plates using Flying Reagent Dispenser (FRD, Aurora Discovery, San Diego, CA) and incubated the assay plates at 37C for 1hr. The fluorescence signal was quantified using a ViewLux plate reader (Perkin Elmer, Shelton, CT).
Potency means the concentration at half of the fitted maximal effect.

SMILES | Potency | viability change, negative = cytotoxic
Nc1ccc(Oc2ccc(Cl)cc2)cc1 | inactive | –
CN1CCN2c3ccccc3Cc3ccccc3C2C1 (stereo not given) | inactive | –
CCn1c2ccccc2c2cc([N+](=O)[O-])ccc21 | inactive | –
FC(F)(F)c1cccc(Cl)c1 | inactive | –
OC1CCCc2ccccc21 (stereo not given) | inactive | –
O=C(O)c1cccc(C(F)(F)F)c1 | inactive | –
COC(C)=O | inactive | –
CCCCCCCCCCCCCCCC[N+](C)(C)CC | 68.8 µM (active) | –
CNC(=O)c1ccccc1Sc1ccc2c(/C=C/c3ccccn3)n[nH]c2c1 | 13.3 µM (active) | –
C[C@@H](O)[C@H](N)C(=O)O | – | 6.05% [at 19 µM] (inactive)
Cc1ccc(O)c(O)c1 | 21.1 µM (active) | –
S=c1nccc[nH]1 | inactive | –
Cc1c(C)c2c(c(C)c1O)CC[C@@](C)(CCC[C@H](C)CCC[C@H](C)CCCC(C)C)O2 | inactive | –
Cc1cccc(C)c1NC(=O)c1ccc(N)cc1 | inactive | –
Cc1cc(C(C)(C)C)c(O)c(C)c1Cn1c(=O)n(Cc2c(C)cc(C(C)(C)C)c(O)c2C)c(=O)n(Cc2c(C)cc(C(C)(C)C)c(O)c2C)c1=O | inactive | –
Cc1ccc(C(=O)O)cc1 | inactive | –
CCCCCc1ccc(Cl)cc1 | inactive | –
C=C(CC)C(=O)c1ccc(OCC(=O)O)c(Cl)c1Cl | 60.7 µM (active) and inactive | –
C[C@H]1NCc2cc(-c3ccc4c(=O)c(C(=O)O)cn(C5CC5)c4c3OC(F)F)ccc21 | – | 2.18% [at 19 µM] (inactive)
C1CCC(SSC2CCCCC2)CC1 | inactive | –

SMILES | Potency | viability change, negative = cytotoxic
CCC(CC)(CC(=O)Nc1cccc(/C=C/c2nc(C3CCC3)cs2)c1)C(=O)O | inactive | –
CCCCC/C=C\C/C=C\CCCCCCCC(=O)O | inactive | –
CC(C)(C)c1csc(-c2cc3cc(OCc4ccccc4CC(=O)O)ccc3o2)n1 | inactive | –
O=C(O)[C@H](O)[C@@H](O)[C@H](O[C@@H]1O[C@H](CO)[C@H](O)[C@H](O)[C@H]1O)[C@H](O)CO | inactive | –
O=C(/C=C/c1ccccc1)OC/C=C/c1ccccc1 | inactive | –
COc1ccc2c(c1)c(CC(=O)OC/C=C(\C)CC/C=C(\C)CCC=C(C)C)c(C)n2C(=O)c1ccc(Cl)cc1 | inactive | –
CC(C)(C)NSc1nc2ccccc2s1 | inactive | –
CCO[C@@H]1O[C@H](C(COCc2ccccc2)OCc2ccccc2)[C@H](OCc2ccccc2)[C@H]1O (stereo not given in full) | inactive | –
CCCC(=O)OCOC(=O)C1=C(C)NC(C)=C(C(=O)OC)C1c1cccc(Cl)c1Cl (stereo not given) | inactive | –
Cc1ccc(C(C)C)cc2c(C)ccc1-2 | inactive | –
CCOc1ccc2ccccc2c1C(=O)N[C@@H]1C(=O)N2[C@@H]1SC(C)(C)[C@@H]2C(=O)O | inactive | –
COCCOc1cc2cc(C(=O)NC3CCN(C(C)C)CC3)n(CC(=O)Nc3ccc(Cl)cn3)c2cn1 | inactive | –
Cc1ccc(C)cc1 | inactive | –
O=C1CCc2cc(OCCCCc3nnnn3C3CCCCC3)ccc2N1 | inactive | –
O[C@@H]([C@H](O)[C@H](O)CBr)[C@H](O)CBr | inactive | –
COc1cccc2c1C(=O)c1c(O)c3c(c(O)c1C2=O)C[C@@](O)(C(C)=O)C[C@@H]3O[C@H]1C[C@H](N)[C@H](O)[C@H](C)O1 | 615 nM (active) and 2.11 µM (active) | –
Cc1c(N)cccc1C(F)(F)F | inactive | –
c1ccc(SSc2ccccc2)cc1 | inactive | –
CCCCCCCCCCCCOC(=O)c1ccc(O)cc1 | inactive | –
COC(=O)c1ccccc1OC | inactive | –
